± gives the standard deviation of the averaged measurements. Over roughly 33,000 sequences, “E-score (dimensionless, -0.5 to 0.5)” has its median near -0.049; the highest 2% begin near 0.37. Shown is part of a subset that was picked to be rich in the highest values.
Each sequence was assayed on T1, PmTbr T-box DNA-binding domain (GST fusion) (assay: PBM E-score of 8-mer (E-score (dimensionless, -0.5 to 0.5)); Tbr is Tbrain of the sea star Patiria miniata (Pm) or the sea urchin Strongylocentrotus purpuratus (Sp); higher = stronger binding preference). Conditions: the construct has about 5 more residues each side.
T1 sequence: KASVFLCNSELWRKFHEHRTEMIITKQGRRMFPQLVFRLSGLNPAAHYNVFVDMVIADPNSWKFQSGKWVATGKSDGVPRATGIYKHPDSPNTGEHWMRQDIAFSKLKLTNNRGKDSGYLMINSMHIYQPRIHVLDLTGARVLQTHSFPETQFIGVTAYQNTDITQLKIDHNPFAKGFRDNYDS
Protocol: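 Universal protein-binding microarray (Agilent AMADID 016060, 60-bp probes with a 35-bp variable region) incubated with 200 nM GST-fused Patiria miniata Tbr T-box DNA-binding domain (residues 272-466) in PBS pH 7.5. Scored for every ungapped 8-mer (given with its reverse complement) by the Universal PBM Analysis Suite as E-score (modified Wilcoxon-Mann-Whitney enrichment, range -0.5 to 0.5; >0.45 counts as bound) and Z-score of median probe intensity. Two replicate arrays (datasets 1 and 2).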

Row | Sequence | PBM E-score of 8-mer
1 | ACACTGAC | 0.209 ± 0.018
2 | CCACCTCA | 0.229 ± 0.039
3 | CGTGACGA | 0.331 ± 0.031
4 | AGGTGCGC | 0.293 ± 0.023
5 | ACCTGGCA | 0.288 ± 0.011
6 | GCACTTCC | 0.365 ± 0.021
7 | ACGTCGAC | 0.115 ± 0.035
8 | CTGCTCAA | -0.0839 ± 0.036
9 | GAGCGCGA | 0.291 ± 0.019
10 | CGTTGACC | 0.0227 ± 0.075
11 | GCTTGGTA | -0.112 ± 0.032
12 | AGCTGCCA | 0.18 ± 0.026
13 | AACCTCCC | -0.0756 ± 0.12
14 | CTTTCACC | 0.14 ± 0.034
15 | CACCTTTC | 0.411 ± 0.034
16 | TGGCTACA | -0.117 ± 0.0015
17 | CTTGTCAC | 0.405 ± 0.015
18 | CCGTGCTA | 0.263 ± 0.0013
19 | CACACCCA | 0.423 ± 0.012
20 | TCCTTAGA | -0.289 ± 0.043
21 | TGTGACAA | 0.42 ± 0.028
22 | ATTTGGTC | -0.154 ± 0.024
23 | GGTGGCAC | 0.38829 ± 0.00023
24 | ATTCGCGC | 0.39 ± 0.021

Row | Sequence | PBM E-score of 8-mer
25 | GATTTTGC | 0.189 ± 0.061
26 | CCGCGCGA | 0.226 ± 0.0095
27 | CCGACATC | -0.0298 ± 0.027
28 | CTCCCAAC | -0.0412 ± 0.0027
29 | GGGCCTAA | -0.148 ± 0.024
30 | CAGACCTG | -0.0919 ± 0.036
31 | TTAGTAAA | -0.0101 ± 0.081
32 | CTGTTATA | 0.184 ± 0.016
33 | CACCTCCC | 0.423 ± 0.0044
34 | GGGTTCGA | -0.0834 ± 0.013
35 | ATCTTTTG | -0.2448 ± 0.0018
36 | GGGTGACA | 0.4543 ± 0.0023
37 | GAAGGTAA | 0.00393 ± 0.033
38 | ACGCGCAT | 0.0257 ± 0.033
39 | CCTAGGGA | -0.233 ± 0.015
40 | ACACCTAC | 0.4763 ± 0.0017
41 | CCCAGATA | -0.233 ± 0.14
42 | CGGCCAGA | -0.215 ± 0.011
43 | AGGAGGTG | 0.428 ± 0.0078
44 | AGACACCT | 0.4559 ± 0.0013
45 | ACTATGCC | -0.0992 ± 0.096
46 | CACACCCG | 0.426 ± 0.019
47 | AAGTGCTA | 0.448 ± 0.016
48 | AACACTCC | 0.288 ± 0.029

Row | Sequence | PBM E-score of 8-mer
49 | AGTCGATA | 0.147 ± 0.016
50 | TGAAGCAA | -0.229 ± 0.055
51 | AATGTCAA | 0.0345 ± 0.052
52 | CGCGAAAA | 0.359 ± 0.019
53 | CCTACCCC | -0.152 ± 0.039
54 | GCGTCACA | 0.307 ± 0.014
55 | ACTCACAG | 0.314 ± 0.043
56 | ATGACCTC | -0.0665 ± 0.086
57 | GGCTAAAA | -0.22 ± 0.064
58 | CCTCGATC | 0.0184 ± 0.014
59 | CCGTCACA | 0.325 ± 0.024
60 | GGTGAAAC | 0.0805 ± 0.054
61 | ATGACAAA | -0.0227 ± 0.073
62 | AGCTGTCA | 0.3661 ± 0.003
63 | AATGGCTG | -0.207 ± 0.038
64 | GGCAACAC | 0.38 ± 0.0047
65 | GAGCCATC | -0.0135 ± 0.0062
66 | GACCTCTA | -0.259 ± 0.07
67 | AATGAGGG | -0.21 ± 0.035
68 | CGTGCGAA | 0.448 ± 0.0091
69 | GTGATAAC | 0.406 ± 0.02
70 | CGGTCTTA | -0.0111 ± 0.035
71 | AGATTTTC | 0.0361 ± 0.063
72 | AAAACCTG | 0.191 ± 0.063

Row | Sequence | PBM E-score of 8-mer
73 | CACCAGGG | 0.0472 ± 0.096
74 | CTAGGTGC | 0.403 ± 0.008
75 | AAGGTGAA | 0.185 ± 0.013
76 | CAGCACCA | 0.0936 ± 0.032
77 | AATGTGCG | 0.27 ± 0.012
78 | AGAAGGTG | 0.403 ± 0.0068
79 | AGGGTGTA | 0.317 ± 0.0034
80 | CACCTAAA | 0.368 ± 0.0085
81 | ACGGTGTG | 0.324 ± 0.012
82 | AGACCTAC | -0.292 ± 0.035
83 | CACCTCTA | 0.44129 ± 0.00038
84 | ACCGTGTG | 0.218 ± 0.0082
85 | AATGTGGC | 0.163 ± 0.0047
86 | CTTTTACA | 0.169 ± 0.025
87 | CCGGTTGC | -0.0645 ± 0.0032
88 | ACTCTTAT | -0.0869 ± 0.047
89 | AGCCTAGC | -0.00521 ± 0.12
90 | GGGGGTCA | -0.0111 ± 0.17
91 | CCCACCCG | 0.105 ± 0.0088
92 | GAAGTGCC | 0.263 ± 0.019
93 | CCCCTAGG | -0.0463 ± 0.05
94 | ATCCATTG | -0.235 ± 0.089

Reference: the supplement of paper PMC4166925
